Compounds with a hit are over-represented: about 11% of the library has one in this group of screens.
AmpC no deterg = AmpC beta-lactamase inhibition without detergent | AID 485341 | P00811 | AmpC nitrocefin hydrolysis, absorbance 480 nm, 0.0001% Triton | Potency, µM (highest dose often 57.1 µM), for the others: at the top dose activity change, negative = inhibition, usual class: inhibitors | 330,000 compounds, 0.52% hits;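 also: plate controls were no compound for no effect and no enzyme for full effect; nearly all actives have a fitted effect of over 20% in size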
Target sequence (P00811 whole entry, looked up): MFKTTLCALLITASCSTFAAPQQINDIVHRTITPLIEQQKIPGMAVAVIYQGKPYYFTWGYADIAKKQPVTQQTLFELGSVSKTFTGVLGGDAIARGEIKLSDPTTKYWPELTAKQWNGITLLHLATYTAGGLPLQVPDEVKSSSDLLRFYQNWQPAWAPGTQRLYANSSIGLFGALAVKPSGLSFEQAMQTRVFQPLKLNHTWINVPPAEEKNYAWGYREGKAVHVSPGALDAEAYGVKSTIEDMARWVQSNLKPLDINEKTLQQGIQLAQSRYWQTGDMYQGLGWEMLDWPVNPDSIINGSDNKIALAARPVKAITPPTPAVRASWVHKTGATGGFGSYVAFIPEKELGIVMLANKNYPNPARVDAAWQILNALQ
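20 mM phosphate pH 7.0 + 0.01% (detergent screen) or 0.0001% Triton X-100; 5.3 nM AmpC reagent; cpd preinc 15 min RT; nitrocefin (800 uM stock) to start; A480 q20 s × 4 min; Activity was normalised to no-enzyme and no-compound control wells.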
HCV inh = blocks hepatitis C virus. Huh7.5.1 HCVcc-Cre infection, luciferase reporter, 44 h. Potency, µM (doses to about 41.8 µM), without a hit: at the highest dose activity change, negative = inhibition, actives largely listed as inhibitors. 340,000 compounds, 3.4% hits
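Infectious HCVcc-Cre (~0.5 moi) was added to cells just after compound, with cells seeded 4 h earlier at 1,000 per well. Luciferase activity after 44 h culture reported infection; substrate was incubated 15 min at room temperature before reading.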
Pf growth 96h = P. falciparum growth inhibition at 96 hour, primary screen for plastid delayed-death inhibitors; P. falciparum luciferase reporter growth, 96 h; Potency, µM (top dose mostly 28.7 µM), without a hit: top-dose activity change, negative = inhibition, hits mostly inhibitors; 320,000 compounds, 6.9% hits; AID 504834
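Parasite growth measured via integrated firefly luciferase reporter in P. falciparum. Infected erythrocytes at 2% hematocrit, 0.05% parasitemia final were treated 96 hours at 37 C under 5% CO2, and luminescence was read.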
AMA1 RON2 block = disrupts binding of P. falciparum AMA1 to RON2. AlphaScreen AMA1-biotinylated RON2 peptide binding. AID 720542. Potency, µM (titrated, usually from 58.2 µM), without a hit: at the highest dose activity change, negative = inhibition, hits mostly inhibitors. 360,000 compounds, 0.2% hits;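 also: 0% = vehicle wells and -100% = peptide control; nearly all actives have a fitted effect of over 45% in size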
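AMA1 (3D7) with his tag at 25 nM final met compounds first, then biotinylated RON2 peptide at 25 nM; detection used donor plus acceptor beads, 10 µg/mL apiece, read by AlphaScreen after 30 min at room temperature.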
Pf growth 48h = inhibits P. falciparum growth in the first generation, 48 h. Potency, µM (highest dose often 28.7 µM), for the others: top-dose activity change, negative = inhibition, most hits filed as inhibitors. AID 504832. 310,000 compounds, 5.9% hits. P. falciparum luciferase growth in erythrocytes, 48 h
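Cell-based growth assay: transgenic P. falciparum expressing firefly luciferase, cultured in red cells within RPMI 1640 containing 0.5% w/v Albumax, 24 mM bicarbonate and gentamycin. A drop in luciferase activity indicates inhibition.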
AmpC inh detg = inhibitors of E. coli AmpC beta-lactamase with detergent | P00811 | Potency, µM (top dose mostly 114 µM), without a hit: at the top dose activity change, negative = inhibition, hits mostly inhibitors | 370,000 compounds, 0.041% hits | AmpC hydrolysis of nitrocefin, absorbance 480 nm, 0.01% Triton;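 also: 0% = no-compound wells and -100% = no-enzyme wells; nearly all actives have a fitted effect of over 25% in size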
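AmpC (5.3 nM in the dispensed reagent) in 20 mM phosphate pH 7.0 with 0.01% (detergent screen) or 0.0001% Triton X-100 was preincubated with compounds for 15 min at room temperature. Nitrocefin was then added from an 800 uM solution, and hydrolysis was followed at 480 nm.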
Numbers without * were called inactive; ? = inconclusive; / = no result shown; [ ] = another dose, or the depositor's remark. Calls follow the shape of the dose curve; as a rule, active = well fitted curve in the direction sought with a large enough effect; inconclusive = small, poorly fitted or top-dose-only effect, or another doubt; inactive = no such curve, though single readings can be large; an effect the other way counts as inactive or inconclusive. Unless noted, % is scaled to controls: 0 for no effect and ±100 for the full control effect; potency is read from the fitted curve at half-maximal effect.

SMILES | AmpC no deterg | HCV inh | Pf growth 96h | AMA1 RON2 block | Pf growth 48h | AmpC inh detg
CCCCCCNC(=O)N[C@@H](C(=O)NCCC[C@H]1CN2C(=NC[C@@H]2Cc2ccccc2)N1CCc1cccc(OC)c1)C(C)C | 205% | -14% | 1.3µM* | -4% | 13µM* | 1%
Cc1ccc(CN2CCN(CC(=O)N3CCC4(CC3)OCCO4)C2=O)cc1 | 25% | -3% | 3.7µM* | -1% | / | -10%
COC(=O)C1Cc2ccccc2CN1S(=O)(=O)c1ccc(F)cc1 (stereo unspecified) | -26% | 12% | 1.3µM* | 5% | -8% | -9%
Cc1ccc(NC2CCCN(C(=O)c3cn4cccc(C)c4n3)C2)cc1C (stereo unspecified) | 25% | / | 4.1µM* | 5% | 8% | -2%
CN(c1cccc(NC(=O)Nc2cccc(Cl)c2)c1)S(C)(=O)=O | -22% | ? | 2% | -3% | 57% | -7%
COC(=O)CCC(=O)OC1(C)C(=O)C=C2C=C(C3CC3)N(CCCOC(C)C)C=C2C1=O (stereo unspecified) | 63% | -13% | 1.9µM* | 0% | 10µM* | 3%
O=C1CCSc2ccc(Cl)cc2N1Cc1ccc(Cl)cc1 | -4% | 8% | 15µM* | -5% | ? | -14%
Cc1ccc(N2C(=O)NC(NS(=O)(=O)c3ccc(Cl)cc3)(C(F)(F)F)C2=O)cc1C (stereo unspecified) | / | / | / | / | / | 6%
CCc1ccc(C(=O)NC2=NC(c3cc(OC)ccc3OC)CC(=O)N2)cc1 (stereo unspecified) | / | / | / | / | / | 13%
CN(C)c1ccc(NC(=O)Nc2cccc(Cl)c2)cc1 | 5µM* | ? | 14% | ? | 4% | ?
COC(=O)C1=C(c2ccc(OCc3ccccc3)cc2)C[C@@H]2CC[C@H]1N2C(=O)NCc1ccc(N(C)C)cc1 | -16% | 26% | 9.3µM* | -6% | ? | 2%
Cc1ccc(CNC(=O)Cn2c(=O)n(Cc3ccccc3)c(=O)c3c2c2cc(C)ccc2n3C)cc1 | / | / | / | / | / | 16%
O=c1c2ccccc2nc(/C=C/c2ccccc2)n1-c1ccccc1O | -51% | -28% | ? | 7% | 9.3µM* | -1%
CC(CNC(=O)c1ccc(Cn2c(=O)c3cccn3c3cccnc32)cc1)c1ccccc1 (stereo unspecified) | / | / | / | / | / | -10%
O=C(CSc1ccc2nnc(-c3ccccn3)n2n1)Nc1cccc(F)c1 | -24% | / | 13µM* | -2% | ? | -7%
CCc1nnc(NC(=O)CSc2nc3c([nH]c4ccccc43)c(=O)n2-c2ccc(OC)cc2)s1 | / | / | / | / | / | 8%
CCOC(=O)CCC(=O)Nc1nnc2n1CCS2 | / | / | / | / | / | -5%
CN1CCN(Cc2ccc(-c3ccc(Cl)cc3)o2)CC1 | 0% | 14µM* | / | -27% | -2% | -3%
CC(=O)n1cc(N(C(=O)CCl)c2ccc(C)cc2)c2ccccc21 | 53% | 1.6µM* | ? | 0% | ? | -6%
O=C(CSc1nc2c([nH]c3ccccc32)c(=O)n1-c1ccc(Cl)cc1)N1CCCCCC1 | / | / | / | / | / | 6%
CC(C)(C)OC(=O)CNC(=O)c1[nH]cnc1C(=O)NCCCCCNC(=O)OC(C)(C)C | 55% | ? | -11% | 114% | -26% | 4%
CC(=O)/C=C/n1c(=S)oc2ccccc21 | -4% | 4.5µM* | -81% | 8% | ? | -9%
Cc1ccc(NC(=O)CSCC(=O)N(C)Cc2ccc(Cl)c(Cl)c2)cc1 | 4% | -6% | ? | 2%[11.6 µM] | ? | -13%
COc1ccccc1C1CC(c2cccs2)=Nc2ccccc2S1 (stereo unspecified) | -22% | ? | 10µM* | ? | / | ?
CCOc1ccc(CCNC(=O)c2ccc3c(c2)nc2n3CCOC2)cc1OCC | / | / | / | / | / | 17%
SMILES | AmpC no deterg | HCV inh | Pf growth 96h | AMA1 RON2 block | Pf growth 48h | AmpC inh detg
Cc1cccc(N2C(=O)N3[C@H](c4ccc(F)cc4)[C@@H]4C(=O)N(C5CCCCC5)C(=O)[C@@H]4[C@]3(Cc3ccc(Cl)cc3)C2=O)c1 | -48% | -2% | ? | -5% | ? | -9%
C=Cn1c(P(=S)(N2CCOCC2)N2CCOCC2)cc2c1CCCC2 | 113% | ? | 21% | 5% | 12µM* | 0%
CCS(=O)(=O)N1CCc2cc(C(=O)N3CCN(c4cccc(C(F)(F)F)c4)CC3)ccc21 | / | / | / | / | / | 16%
CCOC(=O)c1ccc(NC(=O)c2cccc(S(=O)(=O)N3c4ccccc4CC3C)c2)s1 (stereo unspecified) | ? | ? | ? | -4% | 12µM* | -5%
COc1ccc(N=C(C)c2c(O)[nH]c(=O)[nH]c2=O)cc1 | -23% | 13% | -6% | -2% | 25% | -10%
CCCCCCNC(=O)N[C@H](Cc1ccc(O)cc1)C(=O)NCCC[C@H]1CN2C(=NC[C@H]2CCC)N1CC1CCC1 | 66% | / | 2.9µM* | / | 7.4µM* | 8%
CN(C)c1ccc(CN(CC2CCCO2)C(=O)COc2ccc(Cl)cc2)cc1 (stereo unspecified) | / | / | / | / | / | 12%
Cc1ccccc1-c1nc(SCC(=O)NCc2ccc(F)cc2)c2c(=O)n(C)c(=O)n(C)c2n1 | / | / | / | / | / | -6%
Cc1cccc(N2CCN(C(=O)Cn3nc(C)c4sc5ccccc5c4c3=O)CC2)c1C | / | / | / | / | / | 15%
Cc1ccc(OCCCC(=O)Nc2cc(Cl)ccc2-n2cncn2)cc1 | 1% | ? | -21% | 3% | ? | -18%
CCOC(=O)C1CCN(C(=O)c2cc3c(OC)c(OC)c(OC)cc3[nH]2)CC1 | 29% | -23% | ? | 0% | -17% | -7%
Cc1ccc(C)c(N2CCN(C(=O)Cn3cnc4onc(-c5ccc(F)cc5)c4c3=O)CC2)c1 | / | / | / | / | / | 25%
COC(=O)CCC(=O)OC1(C)C(=O)C2=CN(CC(C)C)C(c3ccc(OC)cc3)=CC2=C(Br)C1=O (stereo unspecified) | 163% | / | 13µM* | / | ? | -8%
O=C(CN1CCCc2ccccc21)Nc1cccc(S(=O)(=O)N2CCOCC2)c1 | 44% | -12% | ? | 6% | ? | -11%
COc1ccccc1C(=O)C1CCCN(C(=O)c2cccnc2SC)C1 (stereo unspecified) | 3% | 4% | 68% | -16% | 5.2µM* | 8%
CCCCOc1ccc(CN2CCCCC2)cc1 | ? | 17% | -18% | 16% | 18% | -2%
O=C(Nc1ccc(-c2nc3cccnc3s2)cc1)c1cccnc1Cl | 2% | 6.3µM* | 6% | 3% | 144% | 8%
